Results reported in PubChem BioAssay (Tox21).
Records with an inconclusive call do not appear. Entries that show only a call come without a potency. Active and inactive are the calls of the source. Calls come from the whole dose curve; as a rule, active = well fitted cell-killing curve with a large enough effect in the repeat runs; inconclusive = weak or mixed curves, or effect the other way; inactive = flat fitted curve, though single readings scatter.

How the values were obtained:
[1] = cAMP Responsive Elements (CRE) small molecule antagonists, cell-based qHTS assay: qHTS cell viability counter screen (AID 2060913); settings: CRE-bla HEK293T viability, CellTiter-Glo luminescence, 5 h; series mostly up to 92.4 µM; note: nearly all actives have a fitted effect of over 40% in size
Procedure, shortened: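 Steps: cells plated and held 18 hrs at 37 C/5% CO2; compounds and NKH477 (0.25 uM final) added; 3 hrs incubation; reporter substrate read; CellTiter-Glo added to measure cytotoxicity by luminescence.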

[2] = cAMP Responsive Elements (CRE) small molecule agonists, cell-based qHTS assay: qHTS cell viability counter screen (AID 2060914); settings: CRE-bla HEK293T viability, CellTiter-Glo luminescence, 5 h; series mostly up to 92.4 µM; note: nearly all actives have a fitted effect of over 50% in size; note: potency is the fitted concentration of half-maximal effect
Procedure, shortened: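 In the same wells as the reporter read, viability of CRE-bla HEK 293T cells was quantified by CellTiter-Glo luminescence after a 3 h compound exposure.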

Structure (SMILES) | Potency [1] | Potency [2]
CCCCC(=O)Cl | inactive | inactive
[As]#[In] | inactive | 2170 nM (active)
CCOc1nc(F)cc2nc(S(=O)(=O)Nc3c(Cl)cccc3Cl)nn12 | inactive | inactive
CN=C=S | inactive | inactive
C[C@]12CC[C@H]3[C@@H](CC[C@@]45O[C@@H]4C(O)=C(C#N)C[C@]35C)[C@@H]1CC[C@@H]2O | inactive | inactive
C=C(C)C(=O)OCC(CC)CCCC (centres undefined) | inactive | inactive
O=C(O)c1nc(Cl)ccc1Cl | inactive | inactive
CCOP(=O)(OCC)Oc1cc(C)nc(C(C)C)n1 | inactive | inactive
CCS(=O)(=O)c1cccnc1S(=O)(=O)NC(=O)Nc1nc(OC)cc(OC)n1 | inactive | inactive
CCOC(C(=O)OCCN(C)C)(c1ccccc1)c1ccccc1 | inactive | inactive
Cc1cc(C)nc(Nc2ccccc2)n1 | inactive | inactive
CCCC[N+]1(C)CCCC1 | inactive | inactive
C=CCO | inactive | inactive
Cc1ccc(N(SC(F)(Cl)Cl)S(=O)(=O)N(C)C)cc1 | inactive | inactive
O=C(NC(O)C(Cl)(Cl)Cl)NC(O)C(Cl)(Cl)Cl (centres undefined) | inactive | inactive
CCC(C)c1cccc(C(C)CC)c1O (centres undefined) | – | inactive
O=c1[nH]c2ccccc2n1C1CCN(CCCC(c2ccc(F)cc2)c2ccc(F)cc2)CC1 | inactive | inactive
N#Cc1cc(I)c(O)c(I)c1 | – | inactive
Nc1ccc(-c2ccc(N)c(N)c2)cc1N | inactive | inactive
CCCN | inactive | inactive
CCOP(=S)(OCC)Oc1cnc2ccccc2n1 | – | inactive
CC(Cl)Cl | inactive | inactive
CNN | inactive | inactive
Cc1ccc(C)c2ccccc12 | inactive | inactive
ClCc1ccccc1Cl | inactive | inactive
Nc1ccc([N+](=O)[O-])cc1Cl | inactive | inactive
Cc1cccc([N+](=O)[O-])c1 | – | inactive

Structure (SMILES) | Potency [1] | Potency [2]
N#C/C(N)=C(/N)C#N | inactive | inactive
N#Cc1c[nH]cc1-c1cccc2c1OC(F)(F)O2 | – | inactive
O=C(N[C@H]1N=C(c2ccccc2F)c2cccc3c2N(CC3)C1=O)c1cc2ccccc2[nH]1 | inactive | inactive
CSC(=O)c1c(C(F)F)nc(C(F)(F)F)c(C(=O)SC)c1CC(C)C | – | inactive
C[N+](C)(C)CCOC(=O)C(O)(c1ccccc1)c1ccccc1 | – | inactive
CCCCCCCC(=O)Cl | inactive | inactive
C[C@]12CC[C@H]3[C@@H](CC=C4C[C@@H](O)CC[C@@]43C)[C@@H]1CC[C@@H]2O | inactive | inactive
C[C@]12CCC(=O)C[C@@H]1CC[C@@H]1[C@@H]2CC[C@]2(C)[C@@H](O)CC[C@@H]12 | – | inactive
COCCOCCO | – | inactive
COC(=O)C(C)N(C(=O)c1ccco1)c1c(C)cccc1C (centres undefined) | inactive | inactive
O=P1(N(CCCl)CCCl)NCCCO1 (centres undefined) | inactive | inactive
O=NN1CCCCCCC1 | inactive | inactive
O=S1(=O)OCC2C(CO1)C1(Cl)C(Cl)=C(Cl)C2(Cl)C1(Cl)Cl (centres undefined) | – | inactive
COc1ccc(/C(=C/C(=O)N2CCOCC2)c2ccc(Cl)cc2)cc1OC | – | inactive
CCOC(=O)CC(SP(=S)(OC)OC)C(=O)OCC (centres undefined) | – | inactive
Cc1ccccc1CCl | – | inactive
CCOP(O)OCC | – | inactive
NC1CCC(CC2CCC(N)CC2)CC1 (centres undefined) | – | inactive
CN(C)C(=O)Nc1cccc(C(F)(F)F)c1 | – | inactive
O=C(CCl)C(Cl)Cl | – | inactive
CC(C)c1ccc(OP(=O)(Oc2ccc(C(C)C)cc2)Oc2ccc(C(C)C)cc2)cc1 | – | inactive
O=[N+]([O-])c1cc(Cl)c(Cl)cc1Cl | – | inactive
O=[N+]([O-])c1c(Cl)c(Cl)c(Cl)c(Cl)c1Cl | – | inactive
Clc1ccccc1Cl | – | inactive
Cc1ccc(-c2c(Cl)nc(C#N)n2S(=O)(=O)N(C)C)cc1 | – | inactive
CCOP(=S)(S)OCC | – | inactive
Cc1c(Cl)c(=O)oc2cc(OP(=O)(OCCCl)OCCCl)ccc12 | – | inactive

Structure (SMILES) | Potency [1] | Potency [2]
CC(O)(CS(=O)(=O)c1ccc(F)cc1)C(=O)Nc1ccc(C#N)c(C(F)(F)F)c1 (centres undefined) | – | inactive
COC(=O)c1ccccc1N | – | inactive
CC(C)N1C(=O)N(c2ccccc2)CSC1=NC(C)(C)C | – | inactive
O=C(O)CC(Cl)C(=O)O (centres undefined) | – | inactive
Cc1cc(Cl)ccc1OCC(=O)O | – | inactive
CCCCCCCCSC(=O)Oc1cc(Cl)nnc1-c1ccccc1 | – | inactive
N#CCCl | – | inactive
C=CCC1=C(C)[C@@H](OC(=O)[C@@H]2[C@@H](C=C(C)C)C2(C)C)CC1=O | – | inactive
CCCCNP(N)(N)=S | – | inactive
CC(C)OC(=O)C(O)(c1ccc(Cl)cc1)c1ccc(Cl)cc1 | – | inactive
N#Cc1c(-c2ccc(Cl)cc2)[nH]c(C(F)(F)F)c1Br | – | inactive
CNC(C)Cc1ccc2c(c1)OCO2 (centres undefined) | – | inactive
O=C1CN2CCOC2(c2ccccc2Cl)c2cc(Cl)ccc2N1 (centres undefined) | – | inactive
COP(=O)(CCC(=O)NCO)OC | – | inactive
N#Cc1ccccc1Cl | – | inactive
Clc1cc(Cl)c(Cl)c(Cl)c1 | – | inactive
CCCCC1C(=O)NC(=O)N(C2CCCCC2)C1=O (centres undefined) | – | inactive
CN(C)C(=O)Oc1cc(OC(=O)N(C)C)cc(C(O)CNC(C)(C)C)c1 (centres undefined) | – | inactive
O=C(CBr)OCc1ccccc1 | – | inactive
Cc1cc(C)c(C(=O)P(=O)(c2ccccc2)c2ccccc2)c(C)c1 | – | inactive
Cc1cc(-c2ccc(N)c(C)c2)ccc1N | – | inactive
Oc1c(Br)c(Br)c(Br)c(Br)c1Br | – | inactive
CC(C)(OO)c1ccccc1 | – | inactive
CCCCCCCCBr | – | inactive
CCCCCCCCCl | – | inactive
